Results taken from article PMC7862700, “An all-to-all approach to the identification of sequence-specific readers for epigenetic DNA modifications on cytosine”.

Columns and labels:
Experiment in all cases: DAPPL (digital affinity profiling via proximity ligation, sequencing); 10 mM Tris-HCl pH 7.5, 50 mM NaCl, 1 mM DTT, 4% glycerol, room temperature, 30 min; GST-TFs on glutathione beads, 16-mer random dsDNA library, 0.1% formaldehyde crosslink after washing; high values mean tight binding
[1] = target: T1, FEV (Homo sapiens, UniProt Q99581 1-238); conditions: protein: recombinant; tags: N-terminal GST; dsDNA, one strand shown
T1 sequence: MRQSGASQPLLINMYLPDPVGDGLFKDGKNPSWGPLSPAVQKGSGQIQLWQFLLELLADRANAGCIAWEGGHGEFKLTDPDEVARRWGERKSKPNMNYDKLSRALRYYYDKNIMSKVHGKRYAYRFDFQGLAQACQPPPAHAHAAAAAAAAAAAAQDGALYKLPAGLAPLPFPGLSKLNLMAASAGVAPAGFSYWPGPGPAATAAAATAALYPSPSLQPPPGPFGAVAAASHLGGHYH
How it was run: (§1)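 Binding signal is given per hexamer as its read frequency for a factor divided by its frequency in the tag-only sample. GST-fused human transcription factors were expressed in yeast, captured on glutathione beads, barcoded with DNA and pooled with that sample, then incubated with 200 nmole of a 16-mer random double-stranded DNA library in Tris/NaCl/DTT/glycerol buffer for 30 min at room temperature. The pools were then washed, crosslinked, proximity-ligated, amplified by PCR and sequenced on an Illumina NextSeq500.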

[2] = target: ETV5 (Homo sapiens, UniProt P41161 1-510); conditions: protein: recombinant; tags: N-terminal GST; dsDNA, one strand shown
How it was run: as §1

[3] = target: HSF1 (Homo sapiens, UniProt Q00613 1-529); conditions: protein: recombinant; tags: N-terminal GST; chain copies: 3; dsDNA, one strand shown
How it was run: as §1

[4] = target: T2, SPIC (Homo sapiens, UniProt Q8N5J4 1-248); conditions: protein: recombinant; tags: N-terminal GST; dsDNA, one strand shown
T2 sequence: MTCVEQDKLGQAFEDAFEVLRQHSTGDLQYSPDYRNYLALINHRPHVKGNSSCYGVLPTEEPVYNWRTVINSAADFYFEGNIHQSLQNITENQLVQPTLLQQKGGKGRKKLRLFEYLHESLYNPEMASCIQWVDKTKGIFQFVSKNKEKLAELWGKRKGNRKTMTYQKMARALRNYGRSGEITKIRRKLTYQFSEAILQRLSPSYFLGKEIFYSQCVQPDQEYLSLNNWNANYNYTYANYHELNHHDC
How it was run: as §1

[5] = target: ELF4 (Homo sapiens, UniProt Q99607 1-663); conditions: protein: recombinant; tags: N-terminal GST; dsDNA, one strand shown
How it was run: as §1

[6] = target: T3, ELK4 (Homo sapiens, UniProt P28324-2 1-405); conditions: protein: recombinant; tags: N-terminal GST; dsDNA, one strand shown
T3 sequence: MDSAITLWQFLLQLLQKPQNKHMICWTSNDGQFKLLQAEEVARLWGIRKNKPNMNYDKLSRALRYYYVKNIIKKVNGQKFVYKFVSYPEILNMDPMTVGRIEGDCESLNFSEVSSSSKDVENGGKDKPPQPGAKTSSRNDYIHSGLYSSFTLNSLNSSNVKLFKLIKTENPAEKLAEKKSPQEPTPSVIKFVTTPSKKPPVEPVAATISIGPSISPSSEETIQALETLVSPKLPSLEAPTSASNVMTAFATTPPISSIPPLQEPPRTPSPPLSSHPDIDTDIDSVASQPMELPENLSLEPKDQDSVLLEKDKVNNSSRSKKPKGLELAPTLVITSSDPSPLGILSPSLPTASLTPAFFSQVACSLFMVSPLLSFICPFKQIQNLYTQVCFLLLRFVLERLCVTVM
How it was run: as §1

[7] = target: T4, ETV2 (Homo sapiens, UniProt O00321 1-342); conditions: protein: recombinant; tags: N-terminal GST; dsDNA, one strand shown
T4 sequence: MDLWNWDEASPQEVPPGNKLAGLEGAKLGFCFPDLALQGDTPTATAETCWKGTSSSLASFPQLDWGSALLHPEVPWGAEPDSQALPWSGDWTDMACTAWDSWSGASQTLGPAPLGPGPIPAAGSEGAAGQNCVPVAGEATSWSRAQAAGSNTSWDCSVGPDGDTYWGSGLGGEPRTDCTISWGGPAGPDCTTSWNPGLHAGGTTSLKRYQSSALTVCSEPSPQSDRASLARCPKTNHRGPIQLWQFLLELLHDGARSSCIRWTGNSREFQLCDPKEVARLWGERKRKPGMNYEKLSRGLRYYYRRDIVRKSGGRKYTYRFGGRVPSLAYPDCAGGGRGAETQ
How it was run: as §1

[8] = target: T5, ELF3 (Homo sapiens, UniProt P78545 1-371); conditions: protein: recombinant; tags: N-terminal GST; dsDNA, one strand shown
T5 sequence: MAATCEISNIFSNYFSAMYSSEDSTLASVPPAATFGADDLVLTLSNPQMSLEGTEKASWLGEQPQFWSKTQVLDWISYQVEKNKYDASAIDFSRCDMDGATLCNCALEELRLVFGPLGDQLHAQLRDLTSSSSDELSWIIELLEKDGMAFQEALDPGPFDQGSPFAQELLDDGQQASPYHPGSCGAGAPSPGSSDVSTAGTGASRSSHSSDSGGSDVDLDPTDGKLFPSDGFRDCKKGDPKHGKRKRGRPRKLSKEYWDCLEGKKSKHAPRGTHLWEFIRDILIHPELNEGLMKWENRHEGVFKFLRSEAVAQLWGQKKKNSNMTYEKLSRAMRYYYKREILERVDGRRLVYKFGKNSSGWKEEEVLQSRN
How it was run: as §1

[9] = target: CRX (Homo sapiens, UniProt O43186 1-299); conditions: protein: recombinant; tags: N-terminal GST; dsDNA, one strand shown
How it was run: as §1

[10] = target: ETV1 (Homo sapiens, UniProt P50549 1-477); conditions: protein: recombinant; tags: N-terminal GST; dsDNA, one strand shown
How it was run: as §1

ELF4, sequence (Q99607 whole entry): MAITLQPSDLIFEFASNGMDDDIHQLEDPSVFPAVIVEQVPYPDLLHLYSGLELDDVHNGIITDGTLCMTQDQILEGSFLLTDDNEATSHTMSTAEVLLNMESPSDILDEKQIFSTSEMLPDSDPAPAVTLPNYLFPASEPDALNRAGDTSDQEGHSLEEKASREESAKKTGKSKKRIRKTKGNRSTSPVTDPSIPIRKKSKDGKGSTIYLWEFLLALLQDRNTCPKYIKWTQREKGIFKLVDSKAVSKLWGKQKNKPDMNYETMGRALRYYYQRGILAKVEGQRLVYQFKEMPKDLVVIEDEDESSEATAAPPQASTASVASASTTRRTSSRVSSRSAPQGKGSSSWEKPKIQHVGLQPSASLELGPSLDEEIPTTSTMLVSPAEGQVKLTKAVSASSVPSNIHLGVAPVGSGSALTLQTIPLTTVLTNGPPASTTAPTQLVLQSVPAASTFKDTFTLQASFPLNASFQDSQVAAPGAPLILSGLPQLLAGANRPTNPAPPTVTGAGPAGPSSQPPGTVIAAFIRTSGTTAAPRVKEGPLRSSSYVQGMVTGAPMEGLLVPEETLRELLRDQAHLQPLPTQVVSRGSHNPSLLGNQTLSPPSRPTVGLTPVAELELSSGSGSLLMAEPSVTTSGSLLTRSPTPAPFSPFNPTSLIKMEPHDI
HSF1, sequence (Q00613 whole entry): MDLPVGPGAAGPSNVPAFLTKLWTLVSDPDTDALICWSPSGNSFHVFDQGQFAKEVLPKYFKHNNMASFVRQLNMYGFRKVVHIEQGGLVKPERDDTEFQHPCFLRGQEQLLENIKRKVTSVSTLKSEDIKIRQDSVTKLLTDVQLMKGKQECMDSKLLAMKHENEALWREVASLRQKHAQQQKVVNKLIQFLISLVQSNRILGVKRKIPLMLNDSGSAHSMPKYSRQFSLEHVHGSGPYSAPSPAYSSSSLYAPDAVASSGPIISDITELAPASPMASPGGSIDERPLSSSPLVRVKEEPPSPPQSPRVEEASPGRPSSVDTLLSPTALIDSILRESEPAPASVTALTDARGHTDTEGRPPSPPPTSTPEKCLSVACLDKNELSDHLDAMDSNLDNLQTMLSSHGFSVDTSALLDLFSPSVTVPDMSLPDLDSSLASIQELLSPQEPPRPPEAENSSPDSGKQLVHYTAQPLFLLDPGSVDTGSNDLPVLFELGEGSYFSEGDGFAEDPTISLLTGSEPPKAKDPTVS
ETV5, sequence (P41161 whole entry): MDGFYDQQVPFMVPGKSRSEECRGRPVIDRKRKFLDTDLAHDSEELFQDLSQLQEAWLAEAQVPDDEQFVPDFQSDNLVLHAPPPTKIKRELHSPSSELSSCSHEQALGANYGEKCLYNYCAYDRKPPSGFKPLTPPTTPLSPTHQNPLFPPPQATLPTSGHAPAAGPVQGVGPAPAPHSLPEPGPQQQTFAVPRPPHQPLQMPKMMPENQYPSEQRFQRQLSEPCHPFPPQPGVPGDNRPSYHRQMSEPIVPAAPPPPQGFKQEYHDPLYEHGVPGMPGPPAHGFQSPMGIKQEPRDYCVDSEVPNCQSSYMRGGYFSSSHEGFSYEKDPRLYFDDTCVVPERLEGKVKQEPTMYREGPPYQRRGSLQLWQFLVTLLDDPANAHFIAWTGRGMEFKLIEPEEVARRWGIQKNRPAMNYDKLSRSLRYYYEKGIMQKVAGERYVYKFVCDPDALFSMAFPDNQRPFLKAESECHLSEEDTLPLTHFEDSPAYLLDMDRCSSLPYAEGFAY
CRX, sequence (O43186 whole entry): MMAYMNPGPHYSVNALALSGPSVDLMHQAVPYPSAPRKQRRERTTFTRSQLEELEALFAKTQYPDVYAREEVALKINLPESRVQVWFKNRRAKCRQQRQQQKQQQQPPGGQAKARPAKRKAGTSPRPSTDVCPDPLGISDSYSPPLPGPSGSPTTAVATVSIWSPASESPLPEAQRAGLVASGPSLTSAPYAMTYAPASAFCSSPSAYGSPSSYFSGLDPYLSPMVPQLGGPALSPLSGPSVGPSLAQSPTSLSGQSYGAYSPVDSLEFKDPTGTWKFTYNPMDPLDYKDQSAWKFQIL
ETV1, sequence (P50549 whole entry): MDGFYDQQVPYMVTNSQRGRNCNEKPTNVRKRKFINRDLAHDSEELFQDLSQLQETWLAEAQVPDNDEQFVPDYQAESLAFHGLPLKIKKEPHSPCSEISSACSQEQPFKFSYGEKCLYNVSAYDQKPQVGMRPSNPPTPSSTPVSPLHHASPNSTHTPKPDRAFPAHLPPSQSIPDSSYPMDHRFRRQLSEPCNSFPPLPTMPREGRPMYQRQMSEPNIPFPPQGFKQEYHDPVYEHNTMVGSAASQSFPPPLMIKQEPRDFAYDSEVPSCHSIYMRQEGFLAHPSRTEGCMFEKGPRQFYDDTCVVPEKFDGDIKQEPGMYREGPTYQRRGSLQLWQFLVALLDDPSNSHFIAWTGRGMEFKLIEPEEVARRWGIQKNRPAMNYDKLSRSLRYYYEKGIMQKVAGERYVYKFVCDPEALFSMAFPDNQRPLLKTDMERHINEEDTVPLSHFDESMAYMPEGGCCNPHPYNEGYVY

Row | Sequence | binding signal [1] | binding signal [2] | binding signal [3] | binding signal [4] | binding signal [5] | binding signal [6] | binding signal [7] | binding signal [8] | binding signal [9] | binding signal [10]
1 | TGACTC | 1.36 fold enrichment (6-mer frequency, TF over GST control) | 1.24 fold enrichment (6-mer frequency, TF over GST control) | 1.1 fold enrichment (6-mer frequency, TF over GST control) | 1.48 fold enrichment (6-mer frequency, TF over GST control) | 1.35 fold enrichment (6-mer frequency, TF over GST control) | 1.31 fold enrichment (6-mer frequency, TF over GST control) | 1.31 fold enrichment (6-mer frequency, TF over GST control) | 1.36 fold enrichment (6-mer frequency, TF over GST control) | 1.07 fold enrichment (6-mer frequency, TF over GST control) | 1.33 fold enrichment (6-mer frequency, TF over GST control)
2 | ACTTGT | 1.28 fold enrichment (6-mer frequency, TF over GST control) | 1.21 fold enrichment (6-mer frequency, TF over GST control) | 1.12 fold enrichment (6-mer frequency, TF over GST control) | 1.08 fold enrichment (6-mer frequency, TF over GST control) | 1.37 fold enrichment (6-mer frequency, TF over GST control) | 1.36 fold enrichment (6-mer frequency, TF over GST control) | 1.31 fold enrichment (6-mer frequency, TF over GST control) | 1.16 fold enrichment (6-mer frequency, TF over GST control) | 1.1 fold enrichment (6-mer frequency, TF over GST control) | 1.29 fold enrichment (6-mer frequency, TF over GST control)
3 | GGTTTA | 1.05 fold enrichment (6-mer frequency, TF over GST control) | 1.06 fold enrichment (6-mer frequency, TF over GST control) | 1.29 fold enrichment (6-mer frequency, TF over GST control) | 1.13 fold enrichment (6-mer frequency, TF over GST control) | 1.06 fold enrichment (6-mer frequency, TF over GST control) | 1.13 fold enrichment (6-mer frequency, TF over GST control) | 1.15 fold enrichment (6-mer frequency, TF over GST control) | 1.13 fold enrichment (6-mer frequency, TF over GST control) | 1.66 fold enrichment (6-mer frequency, TF over GST control) | 1.05 fold enrichment (6-mer frequency, TF over GST control)
4 | AAAAAC | 1.28 fold enrichment (6-mer frequency, TF over GST control) | 1.26 fold enrichment (6-mer frequency, TF over GST control) | 1.19 fold enrichment (6-mer frequency, TF over GST control) | 1.27 fold enrichment (6-mer frequency, TF over GST control) | 1.31 fold enrichment (6-mer frequency, TF over GST control) | 1.14 fold enrichment (6-mer frequency, TF over GST control) | 1.32 fold enrichment (6-mer frequency, TF over GST control) | 1.3 fold enrichment (6-mer frequency, TF over GST control) | 1.16 fold enrichment (6-mer frequency, TF over GST control) | 1.27 fold enrichment (6-mer frequency, TF over GST control)
5 | CTCGCT | 1.67 fold enrichment (6-mer frequency, TF over GST control) | 1.66 fold enrichment (6-mer frequency, TF over GST control) | 1.66 fold enrichment (6-mer frequency, TF over GST control) | 1.76 fold enrichment (6-mer frequency, TF over GST control) | 1.56 fold enrichment (6-mer frequency, TF over GST control) | 1.68 fold enrichment (6-mer frequency, TF over GST control) | 1.52 fold enrichment (6-mer frequency, TF over GST control) | 1.83 fold enrichment (6-mer frequency, TF over GST control) | 1.37 fold enrichment (6-mer frequency, TF over GST control) | 1.71 fold enrichment (6-mer frequency, TF over GST control)
6 | TATCCC | 1.59 fold enrichment (6-mer frequency, TF over GST control) | 1.64 fold enrichment (6-mer frequency, TF over GST control) | 1.61 fold enrichment (6-mer frequency, TF over GST control) | 1.6 fold enrichment (6-mer frequency, TF over GST control) | 1.54 fold enrichment (6-mer frequency, TF over GST control) | 1.64 fold enrichment (6-mer frequency, TF over GST control) | 1.44 fold enrichment (6-mer frequency, TF over GST control) | 1.83 fold enrichment (6-mer frequency, TF over GST control) | 2.22 fold enrichment (6-mer frequency, TF over GST control) | 1.39 fold enrichment (6-mer frequency, TF over GST control)
7 | CCCACG | 1.13 fold enrichment (6-mer frequency, TF over GST control) | 1.22 fold enrichment (6-mer frequency, TF over GST control) | 1.01 fold enrichment (6-mer frequency, TF over GST control) | 1.22 fold enrichment (6-mer frequency, TF over GST control) | 1.27 fold enrichment (6-mer frequency, TF over GST control) | 1.25 fold enrichment (6-mer frequency, TF over GST control) | 1.01 fold enrichment (6-mer frequency, TF over GST control) | 1.21 fold enrichment (6-mer frequency, TF over GST control) | 1 fold enrichment (6-mer frequency, TF over GST control) | 1.06 fold enrichment (6-mer frequency, TF over GST control)
